# Measured values reported in article PMC7862700, “An all-to-all approach to the identification of sequence-specific readers for epigenetic DNA modifications on cytosine”.
# Columns and labels:
# Experiment in all cases: DAPPL (digital affinity profiling via proximity ligation, sequencing); 10 mM Tris-HCl pH 7.5, 50 mM NaCl, 1 mM DTT, 4% glycerol, room temperature, 30 min; GST-TFs on glutathione beads, 16-mer random dsDNA library, 0.1% formaldehyde crosslink after washing; high values mean tight binding
# [1] = biological target: T1, FEV (Homo sapiens, UniProt Q99581 1-238); settings: protein: recombinant; tags: N-terminal GST; dsDNA, one strand shown
# T1 sequence: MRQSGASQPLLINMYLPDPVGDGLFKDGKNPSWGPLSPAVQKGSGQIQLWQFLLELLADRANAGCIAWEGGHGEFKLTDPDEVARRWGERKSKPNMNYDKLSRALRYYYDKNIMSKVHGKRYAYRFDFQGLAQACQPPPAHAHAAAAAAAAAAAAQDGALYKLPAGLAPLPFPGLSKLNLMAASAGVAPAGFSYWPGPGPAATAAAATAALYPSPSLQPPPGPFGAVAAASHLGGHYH
# How it was run: (§1)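 Binding signal is given per hexamer as its read frequency for a factor divided by its frequency in the tag-only sample. GST-fused human transcription factors were expressed in yeast, captured on glutathione beads, barcoded with DNA and pooled with that sample, then incubated with 200 nmole of a 16-mer random double-stranded DNA library in Tris/NaCl/DTT/glycerol buffer for 30 min at room temperature. The pools were then washed, crosslinked, proximity-ligated, amplified by PCR and sequenced on an Illumina NextSeq500.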
# [2] = biological target: ETV5 (Homo sapiens, UniProt P41161 1-510); settings: protein: recombinant; tags: N-terminal GST; dsDNA, one strand shown
# Sequence of ETV5 (P41161 whole entry): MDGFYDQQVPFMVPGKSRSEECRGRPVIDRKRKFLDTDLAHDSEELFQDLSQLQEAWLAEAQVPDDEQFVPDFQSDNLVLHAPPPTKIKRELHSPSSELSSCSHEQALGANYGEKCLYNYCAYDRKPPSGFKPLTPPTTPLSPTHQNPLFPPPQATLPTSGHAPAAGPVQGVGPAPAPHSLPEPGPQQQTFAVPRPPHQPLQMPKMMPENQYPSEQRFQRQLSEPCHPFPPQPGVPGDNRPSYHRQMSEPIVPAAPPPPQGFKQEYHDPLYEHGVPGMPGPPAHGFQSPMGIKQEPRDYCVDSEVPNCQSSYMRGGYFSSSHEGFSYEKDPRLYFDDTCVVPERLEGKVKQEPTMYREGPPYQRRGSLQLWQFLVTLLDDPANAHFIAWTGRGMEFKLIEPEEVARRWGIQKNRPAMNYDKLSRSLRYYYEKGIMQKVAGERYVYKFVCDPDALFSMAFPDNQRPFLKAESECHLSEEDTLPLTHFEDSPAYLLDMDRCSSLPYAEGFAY
# How it was run: as §1
# [3] = biological target: HSF1 (Homo sapiens, UniProt Q00613 1-529); settings: protein: recombinant; tags: N-terminal GST; chain copies: 3; dsDNA, one strand shown
# Sequence of HSF1 (Q00613 whole entry): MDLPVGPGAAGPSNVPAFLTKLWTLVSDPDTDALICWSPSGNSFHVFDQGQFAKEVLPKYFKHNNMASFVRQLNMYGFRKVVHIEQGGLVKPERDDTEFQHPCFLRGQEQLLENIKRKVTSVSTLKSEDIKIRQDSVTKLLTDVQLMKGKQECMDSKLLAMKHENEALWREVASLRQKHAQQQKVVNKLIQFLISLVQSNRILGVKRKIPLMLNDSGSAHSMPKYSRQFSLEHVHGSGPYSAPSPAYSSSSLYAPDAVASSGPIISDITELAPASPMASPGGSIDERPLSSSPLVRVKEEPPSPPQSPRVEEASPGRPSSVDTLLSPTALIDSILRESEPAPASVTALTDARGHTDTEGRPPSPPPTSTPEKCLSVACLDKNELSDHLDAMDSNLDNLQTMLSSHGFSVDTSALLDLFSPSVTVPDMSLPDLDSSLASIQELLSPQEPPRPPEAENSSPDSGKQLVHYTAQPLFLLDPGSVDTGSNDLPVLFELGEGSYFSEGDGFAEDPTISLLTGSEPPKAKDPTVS
# How it was run: as §1
# [4] = biological target: T2, SPIC (Homo sapiens, UniProt Q8N5J4 1-248); settings: protein: recombinant; tags: N-terminal GST; dsDNA, one strand shown
# T2 sequence: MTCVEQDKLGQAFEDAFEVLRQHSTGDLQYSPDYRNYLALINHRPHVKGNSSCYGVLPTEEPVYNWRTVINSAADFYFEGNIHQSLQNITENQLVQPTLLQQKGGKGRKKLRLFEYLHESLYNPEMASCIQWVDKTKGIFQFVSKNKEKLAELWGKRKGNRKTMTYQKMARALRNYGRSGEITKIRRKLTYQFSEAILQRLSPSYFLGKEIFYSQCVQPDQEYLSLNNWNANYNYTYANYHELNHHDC
# How it was run: as §1
# [5] = biological target: ELF4 (Homo sapiens, UniProt Q99607 1-663); settings: protein: recombinant; tags: N-terminal GST; dsDNA, one strand shown
# Sequence of ELF4 (Q99607 whole entry): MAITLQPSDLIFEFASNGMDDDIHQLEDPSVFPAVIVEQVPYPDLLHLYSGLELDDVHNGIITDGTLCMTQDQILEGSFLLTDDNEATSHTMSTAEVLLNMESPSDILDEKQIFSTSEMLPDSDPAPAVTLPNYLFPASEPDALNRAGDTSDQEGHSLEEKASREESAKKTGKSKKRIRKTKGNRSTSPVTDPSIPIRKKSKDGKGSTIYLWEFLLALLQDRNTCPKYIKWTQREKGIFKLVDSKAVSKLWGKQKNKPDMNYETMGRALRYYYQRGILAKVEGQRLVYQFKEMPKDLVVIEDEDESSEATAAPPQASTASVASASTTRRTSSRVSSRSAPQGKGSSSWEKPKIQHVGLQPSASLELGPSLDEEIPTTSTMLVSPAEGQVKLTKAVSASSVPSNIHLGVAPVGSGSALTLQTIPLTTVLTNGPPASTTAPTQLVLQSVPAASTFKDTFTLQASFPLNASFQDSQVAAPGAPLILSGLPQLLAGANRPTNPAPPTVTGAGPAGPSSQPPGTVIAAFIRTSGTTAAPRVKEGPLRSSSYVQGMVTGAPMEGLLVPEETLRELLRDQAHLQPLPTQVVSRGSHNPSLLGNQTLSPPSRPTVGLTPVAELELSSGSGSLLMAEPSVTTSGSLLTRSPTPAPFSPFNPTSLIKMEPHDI
# How it was run: as §1
# [6] = biological target: T3, ELK4 (Homo sapiens, UniProt P28324-2 1-405); settings: protein: recombinant; tags: N-terminal GST; dsDNA, one strand shown
# T3 sequence: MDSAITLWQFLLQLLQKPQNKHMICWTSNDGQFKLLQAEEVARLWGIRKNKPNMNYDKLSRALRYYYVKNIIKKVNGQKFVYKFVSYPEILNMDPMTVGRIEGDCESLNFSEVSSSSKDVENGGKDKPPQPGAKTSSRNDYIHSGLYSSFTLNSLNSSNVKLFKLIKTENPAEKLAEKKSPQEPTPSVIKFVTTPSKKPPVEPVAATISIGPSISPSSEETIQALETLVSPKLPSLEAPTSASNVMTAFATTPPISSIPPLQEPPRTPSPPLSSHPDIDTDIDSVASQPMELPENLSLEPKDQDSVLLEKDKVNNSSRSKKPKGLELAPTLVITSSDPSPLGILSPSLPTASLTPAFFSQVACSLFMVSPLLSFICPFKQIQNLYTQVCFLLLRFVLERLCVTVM
# How it was run: as §1
# [7] = biological target: T4, ETV2 (Homo sapiens, UniProt O00321 1-342); settings: protein: recombinant; tags: N-terminal GST; dsDNA, one strand shown
# T4 sequence: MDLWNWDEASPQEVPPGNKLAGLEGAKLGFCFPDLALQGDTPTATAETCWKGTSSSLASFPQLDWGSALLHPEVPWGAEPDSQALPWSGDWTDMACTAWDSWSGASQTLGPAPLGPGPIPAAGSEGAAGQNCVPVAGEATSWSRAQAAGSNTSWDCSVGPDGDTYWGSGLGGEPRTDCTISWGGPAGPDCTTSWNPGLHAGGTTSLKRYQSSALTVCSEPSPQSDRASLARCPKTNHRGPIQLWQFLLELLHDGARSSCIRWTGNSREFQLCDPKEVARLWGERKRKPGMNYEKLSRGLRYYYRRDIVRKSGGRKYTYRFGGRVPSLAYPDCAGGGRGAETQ
# How it was run: as §1
# [8] = biological target: T5, ELF3 (Homo sapiens, UniProt P78545 1-371); settings: protein: recombinant; tags: N-terminal GST; dsDNA, one strand shown
# T5 sequence: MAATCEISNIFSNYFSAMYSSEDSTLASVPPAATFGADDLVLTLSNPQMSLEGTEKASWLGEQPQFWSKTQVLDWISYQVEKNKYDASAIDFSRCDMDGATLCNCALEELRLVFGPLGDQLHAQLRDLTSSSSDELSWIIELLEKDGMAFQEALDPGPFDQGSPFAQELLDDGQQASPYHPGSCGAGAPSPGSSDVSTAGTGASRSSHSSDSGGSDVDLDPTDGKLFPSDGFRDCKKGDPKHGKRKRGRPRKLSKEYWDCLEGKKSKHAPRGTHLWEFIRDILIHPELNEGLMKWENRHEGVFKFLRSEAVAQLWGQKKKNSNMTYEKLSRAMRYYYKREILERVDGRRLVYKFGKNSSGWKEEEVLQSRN
# How it was run: as §1
# [9] = biological target: CRX (Homo sapiens, UniProt O43186 1-299); settings: protein: recombinant; tags: N-terminal GST; dsDNA, one strand shown
# Sequence of CRX (O43186 whole entry): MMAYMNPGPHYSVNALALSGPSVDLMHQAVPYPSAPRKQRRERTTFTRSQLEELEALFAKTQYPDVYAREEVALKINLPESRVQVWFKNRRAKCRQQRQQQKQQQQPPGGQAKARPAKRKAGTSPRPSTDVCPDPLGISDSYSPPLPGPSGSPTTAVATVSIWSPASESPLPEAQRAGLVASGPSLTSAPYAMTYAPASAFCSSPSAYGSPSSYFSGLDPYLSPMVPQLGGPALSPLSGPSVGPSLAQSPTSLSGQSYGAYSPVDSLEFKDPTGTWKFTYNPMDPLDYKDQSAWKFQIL
# How it was run: as §1
sequence,measurement,setting,value
TTGAAA,binding signal,[1],"1.13 fold enrichment (6-mer frequency, TF over GST control)"
same,binding signal,[2],"1.18 fold enrichment (6-mer frequency, TF over GST control)"
same,binding signal,[3],"1.24 fold enrichment (6-mer frequency, TF over GST control)"
same,binding signal,[4],"1.15 fold enrichment (6-mer frequency, TF over GST control)"
same,binding signal,[5],"1.21 fold enrichment (6-mer frequency, TF over GST control)"
same,binding signal,[6],"1.18 fold enrichment (6-mer frequency, TF over GST control)"
same,binding signal,[7],"1.28 fold enrichment (6-mer frequency, TF over GST control)"
same,binding signal,[8],"1.13 fold enrichment (6-mer frequency, TF over GST control)"
same,binding signal,[9],"1.24 fold enrichment (6-mer frequency, TF over GST control)"
